Here are results for 40 molecules from PubChem BioAssay AID1489 (National Center for Advancing Translational Sciences (NCATS), 2009).

Inconclusive results are not listed. A call without a number means that no potency is given here. Calls of active or inactive are those of the source. Calls follow the shape of the dose curve; as a rule, active = well fitted antagonist curve with a large enough effect in the main read-out, with a control signal flat; inconclusive = small, poorly fitted or top-dose-only effect; inactive = no such curve, though single readings can be large or run the other way.

Chain of Neuropeptide S receptor (Homo sapiens) (Q6W5P4 whole entry, looked up): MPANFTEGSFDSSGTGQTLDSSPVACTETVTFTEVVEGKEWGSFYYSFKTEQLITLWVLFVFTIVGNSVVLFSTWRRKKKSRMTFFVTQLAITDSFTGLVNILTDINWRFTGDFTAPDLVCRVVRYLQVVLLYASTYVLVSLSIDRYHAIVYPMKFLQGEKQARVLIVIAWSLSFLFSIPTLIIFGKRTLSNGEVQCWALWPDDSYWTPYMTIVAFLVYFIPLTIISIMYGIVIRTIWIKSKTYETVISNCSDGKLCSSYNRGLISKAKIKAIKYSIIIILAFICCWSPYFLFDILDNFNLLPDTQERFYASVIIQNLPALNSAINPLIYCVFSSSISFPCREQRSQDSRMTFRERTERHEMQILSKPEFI

This assay addresses Neuropeptide S receptor (Homo sapiens) (UniProt Q6W5P4). Put plainly: Confirmation Concentration-Response Assay for Antagonists of the Neuropeptide S Receptor: Calcium Signal Transduction. Particulars: CHO-NPSR cells, NPS-induced calcium flux, FDSS; series mostly up to 19.3 µM. The text has this:
NIH Chemical Genomics Center [NCGC] NIH Molecular Libraries Probe Production centers Network [MLPCN] MLPCN Grant: X01-DA026210-01 Assay Submitter (PI): Heilig, Markus Alexander NCGC Assay Overview: Neuropeptide S receptor (NPSR), previously known as GPR154, is a recently de-orphanized G protein coupled receptor. Its endogenous ligand is the 20 amino acids peptide Neuropeptide S (NPS). […] NPS and its receptor are found in various tissues. Specifically they are highly expressed in brain areas that have been implicated in modulation of arousal, stress and anxiety. Central administration of NPS in mice produces an unusual profile of activity by inducing wakefulness and arousal, while at the same time suppressing anxiety. Therefore, NPSR may represent a novel drug target for the treatment of sleep and anxiety disorders. To identify NPSR antagonists, we developed a cell-based assay with transfected NPS receptor. NPS can stimulate the production of cAMP as well as release intracellular calcium in Chinese hamster ovary cells stably expressing NPS receptor. This change in intracellular calcium can be detected using a calcium indicator dye on a calcium imaging plate reader system (FDSS).
NCGC Assay Protocol Summary: A Chinese hamster ovary (CHO) cell line stably expressing the NPS receptor (CHO-NPSR) was obtained from Dr. Heilig lab at NIAAA and maintained in F-12 Kaighn's media (Invitrogen, Carlsbad, CA, 21127) supplemented with 10 % FBS, 100 units/ml penicillin, 100 ug/ml streptomycin and 250 ug/ml geneticin at 37C, 5% CO2 in a humidified atmosphere. Before the assay, aliquots of cells were frozen and stored at -135C. The assay was performed on a FDSS-7000 kinetic plate reader in 1536-well format. For both agonist (1-220s) and antagonist (221-400s) phases, the maximums of kinetic fluorescence responses were converted separately into text files using the instrument's software data export utility. Data for agonist response were normalized to the controls for basal activity (DMSO only) and 100% activation (NPS). […] AC50 values were determined from concentration-response data modeled with the standard Hill equation. NPS 1536-well FDSS assay protocol: (1) Frozen CHO-NPSR cells were thaw, washed once with fresh media and resuspended in F-12 Kaighn's media supplemented with 10 % FBS, 100 units/ml penicillin and 100 ug/ml streptomycin. Cells were plated at 3 ul/well (1200 cells) to black, clear-bottom, tissue-culture treated 1536-well plates, and then cultured at 37C, 5 % CO2 for 16 to 30 hours. (2) Add 3 ul of calcium dye (from High Performance PBX Calcium Assay Kit, BD Biosciences). The calcium dye was prepared according to the manufactory's instruction. (3) Incubation at 37C, 5 % CO2 for 60 to 120 min. (4) Load plates to FDSS-7000. The following steps were performed on FDSS-7000. (5) Record fluorescent background (Ex 480 nm, Em 520-560 nm) for 10 s. (6) Add 23 nl/well of compound in DMSO solution. The final titration for each compound was between 0.6 nM and 46 uM. Record agonist response for 210 s. (7) Add 2 ul of stimulation reagent (1X HBSS buffer, 0.1% BSA, 60 nM NPS). Record antagonist response for 140 s. Keywords: MLSMR, MLPCN, NIH Roadmap, qHTS, NCGC, NPS, Neuropeptide S Antagonists
On to `CCc1ccc2oc(-c3cc(N)cc(C)c3O)nc2c1`, for which the Potency result was “inactive”.

As to `COc1cc(/C=C2\SC(c3ccc(C)cc3)=NC2=O)cc(OC)c1O`, the Potency result was “inactive”.

In the case of `COc1ccc(NC(=O)/C(Cl)=C(/Cl)S(=O)Cc2ccc(C)cc2)cn1` (stereo not given), the Potency is 2.24 µM (active).

As for `Cc1nnc(NC(=O)c2cccc(S(=O)(=O)N3CCc4ccccc43)c2)s1`, the Potency entry is “inactive”.

In the case of `Cc1ccc(-c2ccc(/C=C3\C(=O)ON=C3c3ccccc3)o2)c([N+](=O)[O-])c1`, the Potency is 2.82 µM (active).

Consider `Cc1ccc(S(=O)(=O)Nc2ccccc2CNc2c(C)n(C)n(-c3ccccc3)c2=O)cc1`, for which the Potency result is “inactive”.

`CCC(C)n1c(=O)c(C(=O)Nc2ccccc2S(N)(=O)=O)c(O)c2ccccc21` (stereo not given): the Potency entry was “inactive”.

For `CC1(C)O[C@@H]2C[C@H]3[C@@H]4C[C@H](F)C5=CC(=O)CC[C@]5(C)[C@H]4[C@@H](O)C[C@]3(C)[C@]2(C(=O)CO)O1`, the Potency entry was “inactive”.

In the case of `O=C(Nc1nccs1)C1CCCN1S(=O)(=O)c1ccc(Cl)cc1` (stereo not given), the Potency entry is “inactive”.

Consider `CCOC(=O)C1CCCN(c2ncnc3c2oc2ccccc23)C1` (stereo not given), for which the Potency is 12.6 µM (active).

As for `CS(=O)(=O)c1nc(-c2ccccc2)cc(C(F)(F)F)n1`, the Potency is 7.94 µM (active).

With `O=C1Nc2ccc(S(=O)(=O)N3CCCC3C(=O)O)c3cccc1c23` (stereo not given), the Potency result is “inactive”.

Take `O=C(O)C1CCN(c2nc(-c3ccccc3)nc3c2oc2ccccc23)CC1`: the Potency result is “inactive”.

With `COc1ccc(N=C2S/C(=C\c3ccc(N4CCOCC4)o3)C(=O)N2CCc2c[nH]c3ccccc23)cc1`, the Potency was 2.24 µM (active).

Regarding `Cn1c(COc2ccccc2)nnc1SCc1cc(=O)[nH]c2ccccc12`, the Potency entry is “inactive”.

Consider `C(=C\c1ccccc1)/C=N/N1CCN(c2ccccn2)CC1`, for which the Potency result is “inactive”.

Take `CN(C)c1nc(=Nc2cccc(Cl)c2)ss1`: the Potency result is “inactive”.

For the molecule `CN(C)c1ccc(N2CN=C3SCC(=O)N3C2)cc1`, the Potency entry is “inactive”.

For `O=C(c1ccccc1-c1nc2ccccc2[nH]1)N1CCCCC1`, the Potency result is “inactive”.

As for `O=C(NCCCN1CCOCC1)c1cc2c(=O)[nH]c3ccccc3c2s1`, the Potency entry is “inactive”.

In the case of `Brc1ccc(CSc2ncn[nH]2)cc1`, the Potency entry is “inactive”.

`Oc1ccc(N=Nc2nccs2)c(O)c1`: the Potency entry is “inactive”.

Turning to `c1ccc(-c2ccc(-c3nc(-c4cccnc4)no3)cc2)cc1`, the Potency result is “inactive”.

Consider `O=[N+]([O-])c1ccc(-c2nc(C(Cl)Cl)c3ccccc3n2)cc1`, for which the Potency result was “inactive”.

Take `c1cncc(-c2nc(-c3ccco3)cs2)c1`: the Potency result is “inactive”.

`N=C1c2ccccc2CN1c1ccc(N2CCOCC2)c(S(=O)(=O)Nc2ccc(Cl)cc2)c1`: the Potency was 1.41 µM (active).

`Cc1ccc(NC(=S)NNC(C)(C)C)cc1`: the Potency entry is “inactive”.

`Cc1ccc(Cn2cc(SCC(=O)Nc3nccs3)c3ccccc32)cc1`: the Potency entry was “inactive”.

For `C(=N\Nc1nc(-c2ccccn2)nc2ccccc12)/c1ccccc1`, the Potency result is “inactive”.

For the molecule `Cc1cc(OCC(=O)c2ccc(Br)cc2)ccc1N1C(=O)CCC1=O`, the Potency entry was “inactive”.

Consider `Nc1ccc(-c2nc3c(Cl)cc(N)cc3[nH]2)cc1`, for which the Potency entry was “inactive”.

On to `Cc1ccc(Nc2cc(C)nn2-c2nc(C)cc(C)n2)cc1`, for which the Potency result is “inactive”.

For the molecule `Nn1c(COc2ccccc2)nnc1SCc1cc(=O)[nH]c2ccccc12`, the Potency result was “inactive”.

As for `C=CCn1c(SCCN2C(=O)c3ccccc3C2=O)nc2scc(-c3ccccc3)c2c1=O`, the Potency result was “inactive”.

Consider `Cc1nn(C)cc1/C=N/NC(=S)Nc1ccccc1`, for which the Potency result is “inactive”.

For the molecule `COc1ccccc1-c1nnc(SC2CCc3ccccc3NC2=O)s1` (stereo not given), the Potency entry was “inactive”.

For the molecule `C=CCNC(=O)/C(C#N)=C/c1cn(-c2ccccc2)nc1-c1ccc(OC)c([N+](=O)[O-])c1`, the Potency result is “inactive”.

With `Cc1ccc(/C=C2\SC(=S)N(CC(=O)Nc3ncc(Cc4ccccc4Cl)s3)C2=O)cc1`, the Potency result was “inactive”.

`Cc1nn(C(=O)c2cccs2)c(N)c1-c1ccccc1`: the Potency result is “inactive”.

In the case of `CN(Cc1cc(=O)[nH]c2ccccc12)C(=O)c1ccccc1`, the Potency entry was “inactive”.
